Reference: the supplement of paper PMC9446081
± gives the standard deviation of the averaged measurements.

How the values were obtained:
Assay in all cases: relative enzymatic activity vs untreated control (fraction); higher = less inhibition
Settings in all cases: 100 µM; incubation time: 2 h at 37 C
[1] = system: DNA gyrase
Experimental: (§1)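 In vitro enzymatic inhibition assays (ProFoldin kits) for 12 purified essential E. coli enzymes or complexes, each treated with 218 active antibacterial compounds at 100 µM for 2 h at 37°C. Read-outs were fluorescence or absorbance (phosphate detection, dye binding), converted to activity via standard curves and expressed relative to untreated DMSO controls.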

[2] = target: DNA helicase (UniProt P0ACB1)
Experimental: as §1

[3] = target: DNA ligase (UniProt B1XA82)
Experimental: as §1

[4] = target: DNA polymerase (UniProt P10443)
Experimental: as §1

[5] = target: DNA primase (UniProt P0ABS7)
Experimental: as §1

[6] = target: GlmU (UniProt A7ZTU1)
Experimental: as §1

[7] = target: Guanlyate kinase (UniProt Q0TBG1)
Experimental: as §1

[8] = target: MurA (UniProt Q3YX52)
Experimental: as §1

[9] = target: T1, MurD (UniProt P14900)
T1 sequence (whole entry): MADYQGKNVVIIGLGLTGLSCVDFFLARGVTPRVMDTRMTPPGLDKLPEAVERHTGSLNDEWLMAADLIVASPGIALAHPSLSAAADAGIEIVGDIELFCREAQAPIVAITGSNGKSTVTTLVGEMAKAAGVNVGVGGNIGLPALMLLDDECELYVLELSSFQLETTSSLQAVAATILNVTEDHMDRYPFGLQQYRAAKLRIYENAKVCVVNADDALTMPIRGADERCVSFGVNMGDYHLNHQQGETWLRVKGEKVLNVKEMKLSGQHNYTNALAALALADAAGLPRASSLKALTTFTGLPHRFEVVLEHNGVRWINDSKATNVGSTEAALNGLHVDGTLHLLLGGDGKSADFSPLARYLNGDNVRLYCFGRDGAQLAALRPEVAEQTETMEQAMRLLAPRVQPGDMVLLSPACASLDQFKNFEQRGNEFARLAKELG
Experimental: as §1

[10] = target: T2, MurF (UniProt P11880)
T2 sequence (whole entry): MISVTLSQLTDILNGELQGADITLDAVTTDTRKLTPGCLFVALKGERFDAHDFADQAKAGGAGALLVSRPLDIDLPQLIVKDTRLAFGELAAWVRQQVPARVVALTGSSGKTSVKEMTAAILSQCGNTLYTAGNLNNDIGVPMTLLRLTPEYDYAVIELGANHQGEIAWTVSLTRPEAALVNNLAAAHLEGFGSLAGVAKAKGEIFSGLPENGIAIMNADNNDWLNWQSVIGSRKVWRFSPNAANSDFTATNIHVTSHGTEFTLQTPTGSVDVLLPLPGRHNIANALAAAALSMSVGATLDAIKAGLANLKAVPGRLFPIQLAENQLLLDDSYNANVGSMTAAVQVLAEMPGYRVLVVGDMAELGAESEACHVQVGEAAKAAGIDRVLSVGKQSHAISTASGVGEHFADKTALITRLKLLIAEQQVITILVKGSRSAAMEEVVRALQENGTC
Experimental: as §1

[11] = system: RNA polymerase
Experimental: as §1

[12] = target: MurC (UniProt C4ZRI6)
Experimental: as §1

Sequence of MurC (C4ZRI6 whole entry, looked up): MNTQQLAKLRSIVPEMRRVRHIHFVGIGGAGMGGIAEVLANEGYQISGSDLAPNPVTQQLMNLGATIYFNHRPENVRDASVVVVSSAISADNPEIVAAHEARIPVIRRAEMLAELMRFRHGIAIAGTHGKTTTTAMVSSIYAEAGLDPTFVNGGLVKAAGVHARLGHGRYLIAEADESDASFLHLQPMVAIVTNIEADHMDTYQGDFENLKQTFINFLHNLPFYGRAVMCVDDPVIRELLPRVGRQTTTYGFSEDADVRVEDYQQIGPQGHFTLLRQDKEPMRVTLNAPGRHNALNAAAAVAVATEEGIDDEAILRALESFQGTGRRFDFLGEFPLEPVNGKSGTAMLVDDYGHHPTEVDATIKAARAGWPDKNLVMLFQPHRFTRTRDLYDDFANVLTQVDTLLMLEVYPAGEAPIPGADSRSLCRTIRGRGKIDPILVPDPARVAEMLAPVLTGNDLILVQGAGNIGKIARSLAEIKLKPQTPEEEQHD
Sequence of DNA primase (P0ABS7 whole entry): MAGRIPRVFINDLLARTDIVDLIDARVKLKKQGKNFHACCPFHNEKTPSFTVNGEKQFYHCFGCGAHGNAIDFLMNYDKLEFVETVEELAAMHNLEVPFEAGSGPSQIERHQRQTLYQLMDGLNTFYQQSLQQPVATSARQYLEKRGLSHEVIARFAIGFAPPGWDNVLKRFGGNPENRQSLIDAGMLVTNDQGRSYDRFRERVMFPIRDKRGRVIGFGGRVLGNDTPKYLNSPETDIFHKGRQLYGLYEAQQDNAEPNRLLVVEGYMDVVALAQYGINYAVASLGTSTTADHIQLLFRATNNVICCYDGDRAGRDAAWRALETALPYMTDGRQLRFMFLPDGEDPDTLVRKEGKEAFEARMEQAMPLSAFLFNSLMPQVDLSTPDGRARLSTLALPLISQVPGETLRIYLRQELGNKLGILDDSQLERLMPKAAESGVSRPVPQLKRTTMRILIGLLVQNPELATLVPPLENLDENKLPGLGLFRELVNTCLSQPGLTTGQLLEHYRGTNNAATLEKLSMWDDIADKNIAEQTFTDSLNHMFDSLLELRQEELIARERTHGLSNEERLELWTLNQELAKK
Sequence of MurA (Q3YX52 whole entry): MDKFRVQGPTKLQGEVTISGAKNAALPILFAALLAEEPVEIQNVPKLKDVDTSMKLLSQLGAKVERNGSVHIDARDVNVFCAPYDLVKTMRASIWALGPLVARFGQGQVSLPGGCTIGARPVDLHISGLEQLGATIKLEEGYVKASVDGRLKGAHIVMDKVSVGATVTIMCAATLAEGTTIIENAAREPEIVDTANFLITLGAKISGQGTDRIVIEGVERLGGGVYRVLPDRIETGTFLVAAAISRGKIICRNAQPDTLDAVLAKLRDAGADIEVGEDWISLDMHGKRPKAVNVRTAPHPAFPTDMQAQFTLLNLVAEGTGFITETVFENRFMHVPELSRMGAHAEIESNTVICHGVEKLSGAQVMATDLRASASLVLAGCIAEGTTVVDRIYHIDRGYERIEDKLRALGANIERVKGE
Sequence of Guanlyate kinase (Q0TBG1 whole entry): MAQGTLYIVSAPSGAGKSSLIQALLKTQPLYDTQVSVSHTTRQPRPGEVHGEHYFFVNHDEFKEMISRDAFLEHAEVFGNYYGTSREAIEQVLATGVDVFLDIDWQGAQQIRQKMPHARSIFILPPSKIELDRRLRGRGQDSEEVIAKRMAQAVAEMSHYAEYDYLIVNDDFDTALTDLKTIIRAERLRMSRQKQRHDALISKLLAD
Sequence of DNA helicase (P0ACB1 whole entry): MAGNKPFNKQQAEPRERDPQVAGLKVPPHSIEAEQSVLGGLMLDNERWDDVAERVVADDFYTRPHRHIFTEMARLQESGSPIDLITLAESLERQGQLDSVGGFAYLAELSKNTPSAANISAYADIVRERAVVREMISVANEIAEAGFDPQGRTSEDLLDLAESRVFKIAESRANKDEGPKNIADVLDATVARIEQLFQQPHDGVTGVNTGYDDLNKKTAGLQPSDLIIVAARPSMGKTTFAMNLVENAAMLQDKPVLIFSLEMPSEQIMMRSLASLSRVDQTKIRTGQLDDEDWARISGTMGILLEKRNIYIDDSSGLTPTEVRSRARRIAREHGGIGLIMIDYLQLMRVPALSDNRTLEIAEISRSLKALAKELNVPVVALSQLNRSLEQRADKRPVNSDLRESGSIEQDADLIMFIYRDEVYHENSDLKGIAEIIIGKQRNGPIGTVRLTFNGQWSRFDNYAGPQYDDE
Sequence of GlmU (A7ZTU1 whole entry, looked up): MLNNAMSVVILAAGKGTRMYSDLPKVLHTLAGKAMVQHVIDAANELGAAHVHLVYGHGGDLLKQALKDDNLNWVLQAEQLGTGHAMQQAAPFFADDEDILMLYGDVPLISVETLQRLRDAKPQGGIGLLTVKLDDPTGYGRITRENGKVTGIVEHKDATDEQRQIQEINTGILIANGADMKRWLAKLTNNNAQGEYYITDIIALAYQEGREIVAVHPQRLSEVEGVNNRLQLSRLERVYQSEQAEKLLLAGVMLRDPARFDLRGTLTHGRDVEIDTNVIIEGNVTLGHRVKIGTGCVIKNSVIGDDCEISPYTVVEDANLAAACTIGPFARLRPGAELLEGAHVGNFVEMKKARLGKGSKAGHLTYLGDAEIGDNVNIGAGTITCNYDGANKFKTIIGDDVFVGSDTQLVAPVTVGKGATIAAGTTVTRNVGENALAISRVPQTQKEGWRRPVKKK
Sequence of DNA ligase (B1XA82 whole entry): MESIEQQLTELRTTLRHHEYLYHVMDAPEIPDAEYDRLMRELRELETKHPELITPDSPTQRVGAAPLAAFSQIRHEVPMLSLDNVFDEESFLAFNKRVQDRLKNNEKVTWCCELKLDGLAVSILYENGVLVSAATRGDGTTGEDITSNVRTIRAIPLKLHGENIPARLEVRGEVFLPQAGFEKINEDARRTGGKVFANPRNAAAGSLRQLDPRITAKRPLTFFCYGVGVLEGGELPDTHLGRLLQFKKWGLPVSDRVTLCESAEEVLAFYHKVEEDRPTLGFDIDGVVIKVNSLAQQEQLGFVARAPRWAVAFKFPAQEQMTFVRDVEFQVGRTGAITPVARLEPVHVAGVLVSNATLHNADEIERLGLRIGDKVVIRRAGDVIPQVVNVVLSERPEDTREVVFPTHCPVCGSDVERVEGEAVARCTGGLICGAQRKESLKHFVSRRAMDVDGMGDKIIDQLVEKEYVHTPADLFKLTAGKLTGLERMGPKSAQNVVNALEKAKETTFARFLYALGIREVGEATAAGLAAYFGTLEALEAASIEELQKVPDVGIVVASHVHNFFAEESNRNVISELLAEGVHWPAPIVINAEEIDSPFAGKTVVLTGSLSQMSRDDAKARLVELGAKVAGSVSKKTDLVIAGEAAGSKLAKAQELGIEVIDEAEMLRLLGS
Sequence of DNA polymerase (P10443 whole entry): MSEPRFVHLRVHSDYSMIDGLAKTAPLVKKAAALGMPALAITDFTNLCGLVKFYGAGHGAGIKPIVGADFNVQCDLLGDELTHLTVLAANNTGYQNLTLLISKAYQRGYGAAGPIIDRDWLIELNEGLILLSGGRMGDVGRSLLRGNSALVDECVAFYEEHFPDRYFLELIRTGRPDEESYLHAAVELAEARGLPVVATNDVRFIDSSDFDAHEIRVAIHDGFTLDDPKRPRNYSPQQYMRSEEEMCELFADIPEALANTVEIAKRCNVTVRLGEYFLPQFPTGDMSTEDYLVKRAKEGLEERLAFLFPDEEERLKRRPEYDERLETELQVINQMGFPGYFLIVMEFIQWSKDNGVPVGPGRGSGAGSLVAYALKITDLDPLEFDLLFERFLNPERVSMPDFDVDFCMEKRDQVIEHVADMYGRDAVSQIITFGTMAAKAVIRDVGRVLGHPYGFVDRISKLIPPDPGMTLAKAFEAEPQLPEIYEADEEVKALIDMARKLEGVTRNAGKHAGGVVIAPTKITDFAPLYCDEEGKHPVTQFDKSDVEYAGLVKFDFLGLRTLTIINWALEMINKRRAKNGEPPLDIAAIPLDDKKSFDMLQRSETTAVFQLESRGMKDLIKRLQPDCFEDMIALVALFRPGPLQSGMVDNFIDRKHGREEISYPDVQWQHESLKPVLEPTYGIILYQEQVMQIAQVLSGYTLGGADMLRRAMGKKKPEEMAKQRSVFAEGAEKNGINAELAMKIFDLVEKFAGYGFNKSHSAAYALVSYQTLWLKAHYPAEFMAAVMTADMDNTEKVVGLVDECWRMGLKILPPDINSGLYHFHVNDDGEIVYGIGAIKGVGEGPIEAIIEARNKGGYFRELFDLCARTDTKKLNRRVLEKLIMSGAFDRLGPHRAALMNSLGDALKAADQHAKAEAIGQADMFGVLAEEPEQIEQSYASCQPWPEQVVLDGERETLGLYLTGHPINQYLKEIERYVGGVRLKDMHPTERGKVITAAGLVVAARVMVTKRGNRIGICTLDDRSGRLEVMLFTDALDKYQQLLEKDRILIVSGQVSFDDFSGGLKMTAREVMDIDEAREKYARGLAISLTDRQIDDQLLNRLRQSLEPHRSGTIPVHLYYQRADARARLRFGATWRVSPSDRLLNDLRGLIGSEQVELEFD

SMILES: O=c1[nH]c(=O)n([C@@H]2C[C@@H](O)[C@@H](CO)O2)cc1F
- relative enzymatic activity [1]: 1.07 ± 0.043
- relative enzymatic activity [2]: 0.591 ± 0.15
- relative enzymatic activity [3]: 0.947 ± 0.062
- relative enzymatic activity [4]: 0.708 ± 0.44
- relative enzymatic activity [5]: 0.873 ± 0.022
- relative enzymatic activity [6]: 1.03 ± 0.065
- relative enzymatic activity [7]: 0.967 ± 0.1
- relative enzymatic activity [8]: 0.74 ± 0.18
- relative enzymatic activity [9]: 0.604 ± 0.39
- relative enzymatic activity [10]: 1.01 ± 0.22
- relative enzymatic activity [11]: 0.834 ± 0.019

SMILES: CO/N=C1\CN(c2nc3c(cc2F)c(=O)c(C(=O)O)cn3C2CC2)C[C@@H]1CN
- relative enzymatic activity [1]: 0.0916 ± 0.13
- relative enzymatic activity [2]: 0.4747 ± 0.0033
- relative enzymatic activity [3]: 0.891 ± 0.14
- relative enzymatic activity [4]: 0.53 ± 0.72
- relative enzymatic activity [5]: 0.751 ± 0.05
- relative enzymatic activity [6]: 0.979 ± 0.019
- relative enzymatic activity [7]: 0.738 ± 0.26
- relative enzymatic activity [8]: 0.631 ± 0.21
- relative enzymatic activity [12]: 0.717 ± 0.047
- relative enzymatic activity [9]: 0.572 ± 0.38
- relative enzymatic activity [10]: 0.964 ± 0.17
- relative enzymatic activity [11]: 0.807 ± 0.074

SMILES: Cn1sccc1=O
- relative enzymatic activity [1]: 0.437 ± 0.62
- relative enzymatic activity [2]: 0.607 ± 0.19
- relative enzymatic activity [3]: 1 ± 0.053
- relative enzymatic activity [4]: 1 ± 0.17
- relative enzymatic activity [5]: 0.8591 ± 0.0028
- relative enzymatic activity [6]: 0.622 ± 0.045
- relative enzymatic activity [7]: 0.903 ± 0.084
- relative enzymatic activity [8]: 0.0867 ± 0.0083
- relative enzymatic activity [12]: 0.969 ± 0.062
- relative enzymatic activity [9]: 0.579 ± 0.4
- relative enzymatic activity [10]: 0.968 ± 0.27
- relative enzymatic activity [11]: 0.847 ± 0.097

SMILES: CN(C)c1ccc(O)c2c1C[C@H]1C[C@H]3[C@H](N(C)C)C(=O)C(C(N)=O)=C(O)[C@@]3(O)C(=O)[C@H]1C2=O
- relative enzymatic activity [1]: 0.655 ± 0.27
- relative enzymatic activity [2]: 0.659 ± 0.38
- relative enzymatic activity [3]: 0.8389 ± 0.0033
- relative enzymatic activity [4]: 0.961 ± 0.2
- relative enzymatic activity [5]: 0.669 ± 0.027
- relative enzymatic activity [6]: 0.995 ± 0.035
- relative enzymatic activity [7]: 0.701 ± 0.069
- relative enzymatic activity [8]: 0.0752 ± 0.015
- relative enzymatic activity [12]: 0.99 ± 0.069
- relative enzymatic activity [9]: 0.623 ± 0.42
- relative enzymatic activity [10]: 0.96 ± 0.18
- relative enzymatic activity [11]: 0.304 ± 0.052

SMILES: C[C@H]1COc2c(C3(N)CC3)c(F)cc3c(=O)c(C(=O)O)cn1c23
- relative enzymatic activity [1]: 0.0356 ± 0.05
- relative enzymatic activity [2]: 0.447 ± 0.079
- relative enzymatic activity [3]: 0.801 ± 0.074
- relative enzymatic activity [4]: 0.5 ± 0.7
- relative enzymatic activity [5]: 0.8435 ± 0.0058
- relative enzymatic activity [6]: 0.995 ± 0.012
- relative enzymatic activity [7]: 0.991 ± 0.021
- relative enzymatic activity [8]: 0.619 ± 0.16
- relative enzymatic activity [12]: 1.01 ± 0.03
- relative enzymatic activity [9]: 0.578 ± 0.38
- relative enzymatic activity [10]: 0.946 ± 0.25
- relative enzymatic activity [11]: 0.861 ± 0.087

SMILES: CON=C(C(=O)NC1C(=O)N2C(C(=O)[O-])=C(COC(N)=O)CSC12)c1ccco1.[Na+] (stereo not given)
- relative enzymatic activity [1]: 1.06 ± 0.11
- relative enzymatic activity [2]: 0.47 ± 0.024
- relative enzymatic activity [3]: 1.36 ± 0.18
- relative enzymatic activity [4]: 1.12 ± 0.2
- relative enzymatic activity [5]: 0.69 ± 0.18
- relative enzymatic activity [6]: 1.12 ± 0.054
- relative enzymatic activity [7]: 0.9 ± 0.019
- relative enzymatic activity [8]: 0.117 ± 0.034
- relative enzymatic activity [12]: 1.33 ± 0.083
- relative enzymatic activity [9]: 0.72 ± 0.49
- relative enzymatic activity [10]: 1.02 ± 0.23
- relative enzymatic activity [11]: 0.866 ± 0.088

SMILES: Cc1ccc(S(=O)(=O)O)cc1.NC1CCN(c2nc3c(cc2F)c(=O)c(C(=O)O)cn3-c2ccc(F)cc2F)C1.O (stereo not given)
- relative enzymatic activity [1]: 1.41 ± 0.49
- relative enzymatic activity [2]: 0.509 ± 0.054
- relative enzymatic activity [3]: 1.02 ± 0.043
- relative enzymatic activity [4]: 1.15 ± 0.22
- relative enzymatic activity [5]: 0.892 ± 0.035
- relative enzymatic activity [6]: 0.991 ± 0.05
- relative enzymatic activity [7]: 0.699 ± 0.11
- relative enzymatic activity [8]: 0.644 ± 0.029
- relative enzymatic activity [12]: 0.988 ± 0.17
- relative enzymatic activity [9]: 0.935 ± 0.86
- relative enzymatic activity [10]: 1.01 ± 0.21
- relative enzymatic activity [11]: 0.771 ± 0.031

SMILES: CCCN1C[C@H](C)[C@@H](O)[C@](C)(O)[C@@H](CC)OC(=O)[C@H](C)[C@@H](O[C@H]2C[C@@](C)(OC)[C@@H](O)[C@H](C)O2)[C@H](C)[C@@H](O[C@@H]2O[C@H](C)C[C@H](N(C)C)[C@H]2O)[C@](C)(O)C[C@H]1C
- relative enzymatic activity [1]: 0.764 ± 0.38
- relative enzymatic activity [2]: 0.556 ± 0.17
- relative enzymatic activity [3]: 0.802 ± 0.014
- relative enzymatic activity [4]: 1.09 ± 0.11
- relative enzymatic activity [5]: 0.868 ± 0.012
- relative enzymatic activity [6]: 1.073 ± 0.0078
- relative enzymatic activity [7]: 0.858 ± 0.12
- relative enzymatic activity [8]: 0.761 ± 0.074
- relative enzymatic activity [12]: 1.02 ± 0.024
- relative enzymatic activity [9]: 0.596 ± 0.42
- relative enzymatic activity [10]: 0.968 ± 0.17
- relative enzymatic activity [11]: 0.766 ± 0.12
